High-throughput results as filed in PubChem BioAssay.
Hits are enriched below; roughly 1.2% of the tested compounds scored in any of these assays.
PrP 5UTR inh: inhibition of PrP 5' UTR reporter expression. cell-based PrP 5' UTR mRNA reporter, plate reader. inhibition, % (no concentration beside the values). AID 488862. 340,000 tested, 0.35% active; in the data active = inhibition above about 52%; also: 0 = median of the neutral control wells
SARS 3CLpro inh: SARS-CoV 3CLpro protease inhibition; P0C6X7; recombinant SARS-CoV 3CLpro, quenched FRET peptide cleavage; inhibition, % at 6 µM; 290,000 tested, 0.14% active; AID 1706; in the data active = inhibition above about 12%
BJeLR lethal: BJeLR cell viability loss; BJeLR (HRASV12) viability, CellTiter-Glo ATP luminescence, 48 h; inhibition, % (test concentration not listed); 300,000 tested, 0.17% active; AID 1554; in the data active = inhibition above about 50%; inconclusive = no clear call, values can overlap the other calls
PrPC surface inh: cell surface PrPC inhibition, primary TR-FRET screen | 370,000 tested, 0.43% active | AID 720596 | TR-FRET read-out | inhibition, % at 13.8 µM; in the data active = inhibition above about 24%; also: 0% = median of the test wells and 100% = reference compound wells
PriA SSB inh: inhibitors of Klebsiella pneumoniae PriA binding to SSB C-terminal tail | AlphaScreen SSBct-PriA binding, biotinylated peptide | inhibition, % at 33 µM | 430,000 tested, 0.6% active; in the data active = inhibition mostly above about 37%, no sharp cut-off; inactive = mostly below about 20%;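 also: plate controls were negative control peptide for no effect and reference peptide for full effect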
PrP 5UTR single: prion 5' UTR mRNA inhibition, cherry-pick retest | shares compounds with PrP 5UTR inh | cell-based prion protein 5' UTR reporter, plate reader | inhibition, % at 2.5 µM | 1,100 tested, 48% active | AID 504592; in the data active = inhibition above about 54%; inconclusive = no clear call, values can overlap the other calls
The depositor's hits bear a star; i = inactive; ? = inconclusive; . = no result shown; ! = not confirmed by another sample.

SMILES	PrP 5UTR inh	SARS 3CLpro inh	BJeLR lethal	PrPC surface inh	PriA SSB inh	PrP 5UTR single
O=C(c1ccc(F)cc1)C1CCN(CCn2c(=S)[nH]c3ccccc3c2=O)CC1	.	1	10	.	.	.
O=C1ON=C(c2ccccc2[N+](=O)[O-])/C1=C/c1cccc([N+](=O)[O-])c1O	90*	.	.	-1	-4	2
CCOC(=O)c1c(NC(=O)c2ccc(C#N)cc2)sc2c1CCCC2	.	.	.	.	-8	.
COc1ccc(NC(=O)COC(=O)Cc2c[nH]c3ccccc23)cc1OC	68*	-4	1	7	1	-24
CCC(CO)Oc1cc(NCc2ccccc2)c2ncn(C(C)C)c2c1 (stereo not given)	4	.	.	2	12	.
CCOC(=O)c1cccc(NC(=O)/C=C/c2ccc3c(c2)OCO3)c1	60*	-4	7	18	-3	22
C=C1CC(Cn2cc(Br)c(=O)[nH]c2=O)(c2ccc(-c3ccccc3)cc2)OC1=O (stereo not given)	61*	.	.	3	-3	72*
Cc1cccc(OCCNc2cc(N3CCN(C)CC3)ccc2[N+](=O)[O-])c1	-21	5	2	-10	6	.
CCOC(=O)c1sc(-c2ccccc2)cc1N	-41	1	9	-5	-42	.
CN(Cc1ccccc1)C(=O)COC(=O)c1cncc(Br)c1	72*	7	.	-2	-12	-14
O=C(Nc1ccc(Br)cc1)C1Cc2ccccc2OC1=NO (stereo not given)	.	.	.	.	-2	.
O=C(Nc1cnn(CC2COc3ccccc3O2)c1)c1cc(-c2ccco2)on1 (stereo not given)	.	.	.	.	-25	.
N#Cc1nc(COc2ccccc2)oc1N1CCCC1	-48	5	3	2	14	.
O=C(c1ccc(F)cc1)N1CCOCC1	69*	3	3	4	1	-18
CC[C@]12c3[nH]c4ccccc4c3CCN1C(=O)C(CC(=O)NCCc1ccccn1)C[C@@H]2C(=O)N1CCN(C(=O)c2ccco2)CC1 (stereo not given in full)	67*	.	.	3	1	-18
Cc1ccccc1C(=O)ON=C(N)c1cccc([N+](=O)[O-])c1	.	.	.	.	8	.
c1ccc2nc(-c3ccc(N4CCOCC4)cc3)ccc2c1	75*	-3	12	2	-15	67*
CN1CCc2c(c3ccccc3n2Cc2ccccc2)C1	58*!	-2	3	-5	7	-6
Cc1cccc(NC(=O)C2CN(S(=O)(=O)C3CC3)C2)n1	.	.	.	.	-26	.
CN(C)CC(C)(C)CNS(=O)(=O)c1ccc(OC(F)(F)F)cc1	59*	6	2	1	3	2
CN(Cc1ccccc1)C(=O)c1ccc(NC(=O)Cc2ccc(NC(=O)C3CCCN(C(=O)C4CC4)C3)cc2)cc1 (stereo not given)	86*	.	.	-3	-1	-11
Cc1cc(C)c2c(N)c(C(=O)Nc3ncc(C)s3)sc2n1	89*	-12	.	-28	-3	84*
Nc1ccc(Nc2ccccc2N)cc1	-40	3	.	-12	91	.
O=[N+]([O-])c1ccccc1N=NNc1ccccc1	-108	.	.	-6	0	.
O=C(Nc1cccc(C(=O)O)c1)Nc1ccc2c(c1)OCO2	84*	5	-1	5	-6	73*
SMILES	PrP 5UTR inh	SARS 3CLpro inh	BJeLR lethal	PrPC surface inh	PriA SSB inh	PrP 5UTR single
COc1cccc(CSc2nccn(-c3ccc(Cl)cc3)c2=O)c1	.	.	.	.	-27	.
COC(=O)c1c(Cl)c2n3ccccc3c(C)c(-c3ccccc3)c-2c1C(=O)OC	-5	-9	9	4	-4	.
CCc1cc2c(=O)[nH]c(N3CCCC3)nc2s1	-41	-3	-4	-5	9	.
COC(=O)c1[nH]c2c(c1C)C(=O)CC(c1cccc(OC)c1)C2 (stereo not given)	74*	8	43	7	-8	88*
COc1cccc(CNC(=O)C2(c3cccs3)CCCC2)c1	.	.	.	.	-21	.
CCC1(c2ccccc2)NC(=S)N(c2ccc(C)cc2)N1 (stereo not given)	76*	-2	-9	2	-15	-52
Cc1cc(C(=O)NCC#CCOc2cccc(C(F)(F)F)c2)c(C)o1	.	.	.	.	-29	.
Cc1nn(CCCC(=O)Nc2cccnc2Cl)c(C)c1[N+](=O)[O-]	52*	2	11	-5	1	-10
COc1ccc(-c2noc(Cn3nc(-c4ccccc4OC)ccc3=O)n2)c(OC)c1	.	.	.	.	-1	.
CCCC(=O)NCc1ccc2c(c1)cc(C)n2C	-42	-1	-2	-6	-23	.
O=C(Nc1c(-c2cccs2)nc2ccccn12)c1ccccc1F	82*	0	-6	2	1	-25
O=C(NCCc1ccccc1)c1ccc2c(c1)OCCO2	88*	-2	-2	4	-3	83*
N#Cc1nccnc1OC1CCC(NC(=O)c2ccc3c(c2)OCO3)CC1 (stereo not given)	.	.	.	.	-14	.
c1ccc2nc(-c3ccncc3)ccc2c1	-45	-4	-4	-7	-17	.
COc1cc(CC(=O)N(c2ccccc2)c2nc(C)cs2)cc(OC)c1OC	61*	4	5	2	-2	-8
Cc1ccc(S(=O)(=O)N2CCOCC2)cc1C(=O)Nc1nc(-c2cccnc2)cs1	-5	-4	-4	-2	-12	.
COc1ccccc1CNC(=O)c1coc(NC(=O)C2CC2)n1	.	.	.	.	-9	.
COc1cccc(NC(=O)CSc2nnc(-c3cc(C)n(-c4ccccc4)c3C)o2)c1	57*	-2	8	2	1	24
CC(C)C(=O)Nc1ccc(C(=O)NCCNC(=O)c2ccc(C(F)(F)F)cc2)cc1	.	.	.	.	-12	.
Cc1ccc(/C=C2\SC(=S)N(CCC(=O)NCCCN3CCOCC3)C2=O)cc1	-25	4	0	-6	0	.
O=C(Nc1ccccc1F)c1cc(C2CCN(C(=O)c3cccs3)CC2)[nH]n1	.	.	.	.	2	.
CCN(C[C@H]1N[C@@](C)(C(=O)OC)[C@H]2C(=O)N(C)C(=O)[C@@H]12)C(=O)c1ccc(C(C)(C)C)cc1	58*	.	.	-3	-5	-12
O=C(NCC1CCN(c2ccccn2)CC1)C(=O)Nc1ccc(OC(F)(F)F)cc1	.	.	.	.	-12	.
CC(=O)OCC12CC(OC(=O)CC(C)C)C(C)=CC1OC1C(O)C(OC(C)=O)C2(C)C12CO2 (stereo not given)	91*	.	.	87*	-1	93*
COc1cc2nc(N(CCCN(C)C)C(=O)c3ccc(S(=O)(=O)N4CCc5ccccc54)cc3)sc2cc1OC	-21	.	-2	-9	27	.
